Shown are actives, neighbours in structure and some others; about 11% of the full set was active somewhere.
PNC assembly inh: perinucleolar compartment assembly inhibition; PC3M PTB-GFP, PNC prevalence imaging, 16 h; active compounds read low; activity change (PNC), negative = inhibition, % at 10 µM; 140,000 tested, 3.1% active; AID 2417;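 active = readout at or below -70, meaning at least 70% loss of cells showing the perinucleolar compartment, a nuclear body marking cancer cells; inconclusive = readout between -30 and a set limit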
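Compounds are pinned in duplicate onto adhered PC3M cells stably expressing GFP-tagged PTB and incubated 16 h at 37 C. Cells are then fixed, nuclei stained with Hoechst, and PNC-positive cells counted.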
ALDH1A1 inh: blocks purified human ALDH1A1 activity | P00352 | Purified ALDH1A1, NADH fluorescence, propionaldehyde substrate | Potency, µM (highest dose often 75.3 µM), usual class: inhibitors | 220,000 tested, 7.3% active | AID 1030
HPGD inh: inhibitors of human 15-hydroxyprostaglandin dehydrogenase (HPGD) | purified HPGD, NADH fluorescence kinetic, PGE2 substrate | Potency, µM, most hits filed as inhibitors | 150,000 tested, 4.3% active | P15428
Target sequence (P15428 whole entry, looked up): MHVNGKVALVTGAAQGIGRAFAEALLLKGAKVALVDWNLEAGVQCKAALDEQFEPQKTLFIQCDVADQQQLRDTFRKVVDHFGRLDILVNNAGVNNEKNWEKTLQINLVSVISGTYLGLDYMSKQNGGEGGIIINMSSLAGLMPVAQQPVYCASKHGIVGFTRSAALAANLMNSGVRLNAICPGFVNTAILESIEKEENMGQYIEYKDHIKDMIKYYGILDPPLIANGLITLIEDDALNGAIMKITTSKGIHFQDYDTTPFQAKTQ
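20 nM HPGD preincubated 15 min at room temperature with compound in 50 mM Tris-HCl pH 8, 0.01% Tween 20. Started with 1 mM NAD+ and 30 uM prostaglandin E2; NADH fluorescence (360/450 nm) read 5 times over 30-s intervals, last minus first.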
A number is an active result; i = inactive; ? = inconclusive; nt = no result shown; [ ] = dose if it differs, or a comment. Unless noted, calls come from the whole dose curve; as a rule, active = well fitted inhibition curve with a large enough effect (not every such curve was filed as active); inconclusive = small, poorly fitted or top-dose-only effect, or another doubt; inactive = no such curve, though single readings can be large or run the other way.

SMILES	PNC assembly inh	ALDH1A1 inh	HPGD inh
COc1ccc(NC(=O)c2c(NC(=O)CNCc3ccco3)sc3c2CCC3)cc1	i	?	i
COCCNC(=O)CSc1nc2ccccc2c(=O)n1CCCC(=O)NCc1ccccc1	?	i	i
O=C(CSc1nnc2ccccn12)NC(=O)NC1CCCC1	i	i	i
O=C(CSc1nc2[nH]ncc2c(=O)n1-c1ccccc1Br)NCc1ccco1	?	13µM	i
CC(=O)OCC(=O)[C@@]1(OC(C)=O)[C@H](C)C[C@H]2[C@@H]3C[C@H](F)C4=CC(=O)C=C[C@@]4(C)[C@]3(F)[C@H](O)C[C@@]21C	nt	i	i
Cc1cccc(NC(=O)CSc2ncnc3c2oc2ccccc23)c1	i	i	i
COc1ccc2c(c1)O[C@@H](c1cccc(C(F)(F)F)c1)[C@H](OC(=O)NC1CCCC1)C2=O	nt	i	i
Cc1oc(C(=O)Nc2ccc(C(=O)O)cc2)cc1COc1ccccc1	?	i	20µM
S=C(NCc1ccco1)Nc1cc(Cl)c(Cl)cc1Cl	?	i	3.2µM
Cc1cc(C)nc(N/N=C2/CCCC/C2=C\c2ccccc2)n1	nt	i	nt
C=CCn1c(-c2cccn(Cc3ccc(Cl)cc3Cl)c2=O)n[nH]c1=S	i	i	i
CC(=O)OC/C=C(\C)CC/C=C(\C)CC/C=C(\C)CC/C=C(\C)CC/C=C(\C)CC/C=C(\C)CC/C=C(\C)CC/C=C(\C)CCC=C(C)C	nt	i	i
COc1ccc(C(=O)CSc2nnc(NC(=O)C3CC(=O)N(c4ccccc4C)C3)s2)cc1 (stereo unspecified)	i	11.2µM	i
O=C(c1ccco1)[C@@H]1[C@@H]2C(=O)N(c3ccc(F)cc3)C(=O)[C@@H]2[C@H]2C=Cc3ccccc3N21	i	?	i
NS(=O)(=O)c1cccnc1Nc1c(Cl)cccc1Cl	i	i	i
OC1c2ccccc2-c2nc3ccccc3cc21 (stereo unspecified)	nt	?	i
CNC(=O)CN(C)S(=O)(=O)c1ccc(F)cc1	i	i	i
COc1cccc(CC2(CO)CCCN(Cc3ccc(-c4ccco4)cc3)C2)c1 (stereo unspecified)	nt	11.2µM	nt
CC(C)CC1=NN2C(=N)/C(=C\c3coc4ccccc4c3=O)C(=O)N=C2S1	nt	11.2µM	nt
O=C(CCNC(=O)c1ccco1)Nc1ccc(N2CCOCC2)cc1	nt	i	nt
O=C(COC(=O)[C@@H]1CC(O)CN1S(=O)(=O)c1ccccc1[N+](=O)[O-])Nc1ccc2ccccc2c1 (stereo partly specified)	i	i	i
CC(=O)c1cnc2cc(-c3ccc(C)cc3)nn2c1C	-100	?	?
O=C1c2ccccc2C(Nc2ccc(S(=O)(=O)N3CCOCC3)cc2)N1c1cccnc1 (stereo unspecified)	i	i	i
CC(C)(C)c1ccc(C(=O)N/C(=C\c2cccs2)C(=O)NCc2ccco2)cc1	i	3.2µM	nt
CC(=O)N1CCN(Cc2nc3cc(NC(=O)c4ccc(F)cc4)ccc3n2C)CC1	nt	i	nt
SMILES	PNC assembly inh	ALDH1A1 inh	HPGD inh
O=C1/C(=C/c2cccnc2)CC/C1=C\c1cccnc1	nt	i	nt
O=C(NCCCN1CCCC1=O)c1cc(=O)c2ccccc2o1	i	i	i
C=C(C)CSC1=C(C#N)C(c2ccsc2)CC(=O)N1 (stereo unspecified)	i	16µM	i
COc1ccc(CCNC(=O)c2ccc(CNS(=O)(=O)c3cc(C)ccc3C)cc2)cc1OC	?	i	i
COc1ccc(OCC(=O)OCCN2C(=O)c3ccccc3C2=O)cc1	i	i	i
COC(=O)c1ccc(C(/C=C/[C@@H](C)C(=O)NCCc2c[nH]c3ccccc23)NC(=O)OCc2ccccc2)cc1 (stereo partly specified)	nt	?	i
CCCN=Cc1ccc(O)cc1	nt	8.9µM	nt
COC(=O)c1[nH]c(=O)c2ccccc2c1OCc1ccccc1	i	?	i
S=C(NCc1ccccn1)Nc1ccc(Cl)c(Cl)c1	i	11µM	16µM
CCOC(=O)c1c(CSc2ccccc2)n(C)c2ccc(O)c(CN3CCOCC3)c12	nt	i	nt
O=C(CSc1nnc(COc2ccccc2)o1)N1CCOCC1	nt	i	nt
C/C(CC1CC2=C(CC1(C)C)C(C)(C)CCC2)=N\NC(N)=S (stereo unspecified)	i	12.6µM	?
CCOC(=O)CC1=C(C(=O)OCC)C(c2cccs2)C(C#N)=C(N)O1 (stereo unspecified)	i	i	i
C=CCNC(=O)c1ccc(N(C)S(=O)(=O)c2ccc(OC)cc2)cc1	i	?	2.8µM
CCN(CC)c1ccc(/C=C(\C#N)C(=O)NCc2ccco2)cc1	i	32µM	i
CCC(=O)N1c2ccccc2NC2=C(C(=O)CC(C)(C)C2)C1c1cccnc1 (stereo unspecified)	nt	i	nt
COc1cc(S(=O)(=O)N2CCCCC2)c(OC)cc1Br	nt	i	nt
COC(=O)C1=C(C)N=C2SC(C)C(=O)N2C1c1ccc(C(=O)OC)cc1 (stereo unspecified)	i	?	i
O=C(N1CCN(c2ccccc2)CC1)C1(c2cccs2)CCOCC1	i	i	i
N#Cc1cccc(NC(=O)Cn2c3[n+](c4ccc(C(F)(F)F)cc42)CCCCC3)c1	?	i	i
COc1cc(N2CCCC2)c(OC)cc1/C=c1/sc2nc3ccccc3n2c1=O	i	15.8µM	i
CC1CCN(C(=O)C2CCN(CCCc3ccccc3)CC2)CC1	i	?	i
O=C1c2ccccc2C(Nc2ccc(Cl)cn2)N1Cc1ccccc1 (stereo unspecified)	i	12.6µM	i
O=C=Nc1ccc(Cl)c(Cl)c1	nt	i	i
CCOC(=O)Cn1c(=NC(=O)C2COc3ccccc3O2)sc2cc(S(N)(=O)=O)ccc21 (stereo unspecified)	-134	?	i
SMILES	PNC assembly inh	ALDH1A1 inh	HPGD inh
CCN(CC)S(=O)(=O)c1cccc(-c2n[nH]c(=S)n2Cc2ccccc2)c1	nt	7.08µM	nt
CCCCCn1cnc2c(sc3nc4c(cc32)CSC(C)(C)C4)c1=O	?	2.8µM	?
O=C(O/N=C1\C(=O)N(c2ccccc2)c2ccccc21)C1CC1	nt	i	nt
Cc1cc(C)c(C#N)c(SCS(=O)Cc2ccc(Cl)cc2)n1 (stereo unspecified)	i	?	i
C/C(=N/Nc1ccc(C)cc1)C1(C)N(O)C(C)(C)C(c2ccco2)=[N+]1[O-] (stereo unspecified)	nt	25.1µM	nt
O=c1c(Cc2ccc(Cl)cc2)c(O)ccn1Cc1ccccc1	?	i	i
CCCc1cc(=O)[nH]c(SCc2ccc(Cl)cc2)n1	i	i	16µM
CC1CCN(C(C(=O)NC2CCCCC2)c2cc3c(cc2[N+](=O)[O-])OCO3)CC1 (stereo unspecified)	i	?	i
Cn1c(SCC(=O)O)nnc1-c1ccc(NC(=O)c2ccc(Cl)c(Cl)c2)cc1	nt	i	nt
N#C/C(=C(/O)CSc1ccccn1)c1nc2ccccc2s1	nt	8.91µM	nt
CCCCc1ccc(NC(=S)Nc2cccnc2)cc1	?	?	i
COc1ccc(OC)c(-n2c(SC)nnc2-c2c[nH]c3ccccc23)c1	i	?	18µM
CN(CC(=O)Nc1ccncc1)S(=O)(=O)c1ccc(Cl)cc1	i	i	i
O=C(CNS(=O)(=O)c1ccc(C(=O)N2CCCCC2)cc1)N1CCCCC1	i	?	?
COc1ccccc1-n1cc(CN2CCN(C3CCCCC3)C(CCO)C2)cn1 (stereo unspecified)	nt	i	nt
CC(C)=NNc1nc(-c2ccccc2)cs1	i	i	i
Cc1c(C(=O)NCCSCc2c(Cl)cccc2Cl)cccc1[N+](=O)[O-]	i	?	?
NC(Cc1ccccc1)(C(=O)O)C(=O)O	nt	i[13.5 µM]	i
CCCCN1CN(S(=O)(=O)c2cccs2)c2nc3ccccc3nc21	?	?	i
COc1ccccc1/C=C/CN1CC(C)OC(C)C1 (stereo unspecified)	i	i	i
COc1ccc(-c2n[nH]c(=S)n2/N=C/C=C\c2ccccc2OC)cc1	i	?	0.89µM
O=C(CCSc1ccc(Cl)cc1)NN=C1CCCCCC1	nt	11µM	nt

Compound activity as filed in PubChem BioAssay.
